Experimental data taken from the supplement of paper PMC3334620.
The full ranking holds about 33,000 sequences; the median of “E-score (-0.5 to 0.5)” is about -0.043, and the highest 2% start at about 0.37. The list comes from a sample in which the highest values are over-represented; it also holds similar and randomly drawn sequences.

Each sequence was assayed against T1, Upc2 (UniProt Q12151) (assay: PBM E-score (8-mer binding enrichment) (E-score (-0.5 to 0.5)); higher = stronger / more preferred TF binding). Conditions: protein concentration: 200 nM; construct: GST-full length.
T1 sequence: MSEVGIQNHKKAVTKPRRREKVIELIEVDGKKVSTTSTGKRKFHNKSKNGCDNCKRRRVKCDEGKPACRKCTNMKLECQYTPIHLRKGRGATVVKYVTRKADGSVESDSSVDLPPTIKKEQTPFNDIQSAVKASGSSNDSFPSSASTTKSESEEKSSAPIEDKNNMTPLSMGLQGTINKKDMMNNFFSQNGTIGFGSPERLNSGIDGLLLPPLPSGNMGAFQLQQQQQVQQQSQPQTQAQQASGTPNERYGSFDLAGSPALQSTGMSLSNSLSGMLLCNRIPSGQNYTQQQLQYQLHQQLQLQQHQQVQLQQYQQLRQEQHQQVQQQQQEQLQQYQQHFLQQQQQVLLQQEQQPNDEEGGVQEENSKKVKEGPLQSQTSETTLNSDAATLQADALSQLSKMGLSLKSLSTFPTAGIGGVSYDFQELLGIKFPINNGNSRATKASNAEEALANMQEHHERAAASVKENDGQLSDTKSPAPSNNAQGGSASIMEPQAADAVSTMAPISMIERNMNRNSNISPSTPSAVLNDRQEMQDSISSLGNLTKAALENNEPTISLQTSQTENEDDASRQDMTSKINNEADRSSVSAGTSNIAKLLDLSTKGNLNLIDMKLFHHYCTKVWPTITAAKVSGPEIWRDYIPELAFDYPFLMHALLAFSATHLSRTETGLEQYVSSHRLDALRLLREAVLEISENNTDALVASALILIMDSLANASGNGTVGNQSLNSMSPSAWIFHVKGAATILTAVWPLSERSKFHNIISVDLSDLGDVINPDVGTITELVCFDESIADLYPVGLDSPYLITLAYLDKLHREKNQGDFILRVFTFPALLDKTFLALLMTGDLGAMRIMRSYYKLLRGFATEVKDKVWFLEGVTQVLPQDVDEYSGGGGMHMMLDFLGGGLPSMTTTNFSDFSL
Summary of the method: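 GST-tagged yeast TFs (full-length or DNA-binding domain) were made by PURExpress in vitro transcription/translation and applied at about 100-200 nM to universal all-10-mer Agilent arrays. The arrays were made double-stranded by primer extension, on fresh or once-stripped slides. Bound protein was detected with fluorescent anti-GST, and scans were normalised with masliner. Each ungapped eight-base word, pooled with its reverse complement, received an E-score (modified Wilcoxon-Mann-Whitney statistic) from the Universal PBM Analysis Suite.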

| Sequence | PBM E-score |
| --- | --- |
| TGCAACAA | -0.117 |
| CGAAGCAC | -0.0203 |
| AAGATTGT | 0.00873 |
| ACAAAGGA | -0.0862 |
| CATTTTTC | 0.0327 |
| CAACGGGG | -0.0318 |
| ACGAGTAC | 0.419 |
| CGTATCAG | 0.381 |
| GCAGTATA | 0.219 |
| ATGGTACG | 0.388 |
| CGTACACG | 0.423 |
| GTATAAGA | 0.395 |
| AAACAGGA | -0.139 |
| ACTTACTG | -0.00843 |
| GCACGGGA | 0.0149 |
| CCGCGTAC | 0.324 |
| GGGAACAA | 0.0652 |
| CTTGAAGC | -0.183 |
| AGCCGTAT | 0.378 |
| TATACGGA | 0.47 |
| CCTACTCC | -0.318 |
| AACGAACT | 0.371 |
| CTCGGTTA | 0.381 |
| ACGCACTC | 0.151 |
| ACGTAGCA | 0.0515 |

| Sequence | PBM E-score |
| --- | --- |
| CGTCGAAC | 0.0511 |
| GACGAGGA | -0.00176 |
| CTCAATAA | -0.213 |
| AACGCTGA | 0.0761 |
| ATACGATG | 0.473 |
| CTACGGAA | 0.0194 |
| GGTGACTA | -0.0935 |
| ATCCCCTC | -0.0985 |
| ACGTTTAC | 0.369 |
| GGTACAAC | -0.0773 |
| GAACTGGC | -0.158 |
| CCGGTTAG | 0.0696 |
| CACTCGTA | 0.455 |
| CTATGGAA | -0.161 |
| AGGTACGG | 0.354 |
| TAACGACA | 0.381 |
| ACGAGGTG | 0.367 |
| GGATCGGA | 0.0439 |
| ACGATACA | 0.279 |
| AGAAACGC | -0.037 |
| GCCCCTCC | -0.0822 |
| GGAACGTA | 0.282 |
| AAGTATAC | 0.306 |
| ATCGTTGG | 0.0354 |
| ACTGACTC | -0.192 |

| Sequence | PBM E-score |
| --- | --- |
| CCGTAGAA | 0.118 |
| AGGAACGG | 0.322 |
| AACGATAC | 0.413 |
| CATACAAA | 0.114 |
| ACTCGTGC | 0.0738 |
| GCTGGATA | -0.131 |
| CTAGAGCA | -0.192 |
| CCTGCTTC | -0.109 |
| AAAGCAGT | -0.125 |
| ACGTACAG | 0.3 |
| CCCTAGCA | -0.26 |
| CTACCATC | 0.00378 |
| CTCGCATA | 0.363 |
| CTTAACGA | 0.464 |
| CCTCACGA | -0.219 |
| CGTCGTGA | 0.127 |
| ACCGTACG | 0.383 |
| TTCGAGAA | 0.109 |
| ATCACAGA | -0.155 |
| CAAACCCA | 0.0481 |
| GTATAATA | 0.375 |
| GTTGCAGA | -0.126 |
| AAGACCCT | -0.239 |
| CATAAACG | 0.462 |
| ACGCCATC | -0.0963 |

| Sequence | PBM E-score |
| --- | --- |
| AACAGGTC | 0.056 |
| AATCGCAA | 0.0942 |
| GTTAACTA | 0.157 |
| ACTAGAGC | -0.0879 |
| ACACGGGC | -0.0605 |
| AGCCGAAG | -0.185 |
| CGTAAAAG | 0.405 |
| GCAAAACA | -0.144 |
| AAATACGA | 0.449 |
| ACGGGCTC | 0.128 |
| ACACGAAA | 0.197 |
| GCGGTATA | 0.151 |
| ATGTATAA | 0.0845 |
| ACCGATAA | 0.158 |
| ACACTGCA | -0.0747 |
| GTGGGTCA | -0.327 |
| AACCGAAT | 0.277 |
| ATCTTCCG | 0.168 |
| GGCCAACC | -0.0824 |
| CTACGAAC | 0.333 |
| GCTAGCTA | 0.0155 |
| GAGAGTAC | 0.0133 |
| GGCTAACC | -0.0479 |
| TGAAGGCA | -0.0834 |
| GAACCATA | -0.072 |

| Sequence | PBM E-score |
| --- | --- |
| ATGTAAAC | 0.27 |
| TCAACGAA | 0.249 |
| AGGCCAAG | -0.17 |
| CACGAGTA | 0.126 |
| ATAGTATG | 0.0124 |
| AATACGAT | 0.395 |
| CGTAGGGA | -0.0318 |
| CCTACGCA | -0.196 |
| ACTTTACA | 0.0242 |
| TCGTAGAA | 0.39 |
| ATAGATTC | -0.12 |
| ACCGTATA | 0.478 |
| CCCGTAAC | 0.248 |
| CATCCACA | -0.0464 |
| CGGAACGA | 0.468 |
| ATCGCATA | 0.318 |
| AACAATCA | -0.0313 |
| ACTCTAGC | -0.12 |
| CGATTGAA | 0.0171 |
| TCGCCGCA | -0.0606 |
| CCGTACCC | 0.379 |
| GAAAGCCA | -0.231 |
| AGCCACAC | -0.00233 |
| CCGTATAA | 0.483 |
| GGTACGCA | 0.252 |

| Sequence | PBM E-score |
| --- | --- |
| GGACATTA | 0.01 |
| AGACGATC | -0.0293 |
| GACGGTGC | 0.0569 |
| GACGACTA | -0.171 |
| CCTTCGTC | 0.00619 |
| CGTATAAC | 0.478 |
| ATGTACTA | 0.0361 |
| GATCAGCC | -0.29 |
| GCGCTTAA | 0.173 |
| TTCCGGAA | -0.206 |
| GGCGTAGA | 0.048 |
| CACGAAAG | -0.0189 |
| ATGGAGCA | -0.0645 |
| GTTTACGA | 0.471 |
| CAATCGTA | 0.4 |
| AGCTCGTC | 0.103 |
| CTCGTAAC | 0.425 |
| ATCGAGAT | -0.0275 |
| ACGAACCC | 0.301 |
| CTTCGATC | 0.0841 |
| CGCGAGAA | 0.0746 |
| ATCGTAAG | 0.354 |
| CGTATAGC | 0.483 |
| ATATACAC | 0.193 |
| AGACGATG | 0.0313 |

| Sequence | PBM E-score |
| --- | --- |
| TGCGTAAA | 0.294 |
| GACTCGAA | -0.194 |
| GGATTGTA | 0.107 |
| CTTTCGTA | 0.416 |
| GCGAGTAC | 0.204 |
| CGTACAGC | 0.446 |
| GACGACTC | -0.052 |
| ATTTACGC | 0.154 |
| CAGGACTC | -0.0969 |
| GTGTATAA | 0.138 |
| AAGCGGCT | -0.0364 |
| AACCGGTT | 0.107 |
| ACCACGTG | 0.0941 |
| CTATCGTC | -0.0375 |
| ACTTACGC | -0.0998 |
| AACGATAT | 0.39 |
| AAGGAAAG | -0.171 |
| AAACCAAA | 0.118 |
| AGCGTTTA | 0.363 |
| TAACGAGA | 0.391 |
| GACGAAAA | 0.177 |
| ATTTGCAA | 0.0573 |
